According to PubChem BioAssay (Tox21):
Results filed as inconclusive are left out. Active and inactive are the calls of the source. Unless noted, the call rests on the fitted dose curve; in most records, active means well fitted curve in the direction sought with a large enough effect in the repeat runs; inconclusive means weak or mixed curves; inactive means no such curve, though single readings can be large; an effect the other way counts as inactive or inconclusive.

Key:
[1] = qHTS assay to identify small molecule antagonists of the glucocorticoid receptor (GR) signaling pathway - cell viability counter screen (AID 720693); further: nearly all actives have a fitted effect of over 55% in size
[2] = qHTS assay for identifying genotoxic compounds that show differential cytotoxicity against isogenic chicken DT40 cell lines with known DNA damage response pathways - wild type cell line (AID 743012); further: nearly all actives have a fitted effect of over 60% in size
Procedure, shortened: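 Using parental DT40 (300 cells/well), compounds delivered in DMSO incubate 40 h at 37 C/5% CO2. CellTiter-Glo reagent then stands 30 min at room temperature, and luminescence gives cell viability.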

[3] = qHTS assay for identifying genotoxic compounds that show differential cytotoxicity against isogenic chicken DT40 cell lines with known DNA damage response pathways - Rev3 mutant cell line (AID 743014); further: nearly all actives have a fitted effect of over 55% in size
[4] = qHTS assay for identifying genotoxic compounds that show differential cytotoxicity against isogenic chicken DT40 cell lines with known DNA damage response pathways - Rad54/Ku70 mutant cell line (AID 743015); further: nearly all actives have a fitted effect of over 60% in size
[5] = qHTS assay to identify small molecule antagonists of the androgen receptor (AR) signaling pathway - cell viability counter screen (AID 743033; further: nearly all actives have a fitted effect of over 45% in size)
[6] = qHTS assay to identify small molecule antagonists of the androgen receptor (AR) signaling pathway using the MDA cell line - cell viability counter screen (AID 743041; further: nearly all actives have a fitted effect of over 45% in size)
Procedure, shortened: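 Same-well cytotoxicity was assessed by CellTiter-Fluor in MDA-kb2 AR-luc cells after 16 h of compound treatment under R1881 agonism.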

[7] = qHTS assay to identify small molecule antagonists of the thyroid receptor (TR) signaling pathway - cell viability counter screen (AID 743064); further: nearly all actives have a fitted effect of over 50% in size
Procedure, shortened: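 Counter screen for cytotoxicity: compound plus T3 (1 nM final) on GH3.TRE-Luc cells, 23.5 h at 37 °C, then fluorescence viability readout with CellTiter-Fluor.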

[8] = qHTS assay to identify small molecule antagonists of the thyroid receptor (TR) signaling pathway (AID 743065); further: series mostly up to about 70 µM; nearly all actives have a fitted effect of over 55% in size
Procedure, shortened: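 GH3.TRE-Luc rat pituitary cells (two TREs driving luciferase) were dosed with compound, then stimulated with 1 nM T3 (final) for 23.5 h at 37 C. ONE-Glo luminescence was the read-out, with CellTiter-Fluor fluorescence as the cytotoxicity counter-screen.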

[9] = test system: thyroid hormone receptor (rat, GH3 cells); test: qHTS assay to identify small molecule agonists of the thyroid receptor (TR) signaling pathway (AID 743066; calls by dose curve)
[10] = target: Estrogen receptor (Homo sapiens) (UniProt P03372); test: qHTS assay to identify small molecule antagonists of the estrogen receptor alpha (ER-alpha) signaling pathway (AID 743069; active means well fitted curve in the direction sought with a large enough effect in the signal ratio in the repeat runs, not every such curve was filed as active; the % refers to the signal ratio)
Estrogen receptor (Homo sapiens), sequence (P03372 whole entry, looked up): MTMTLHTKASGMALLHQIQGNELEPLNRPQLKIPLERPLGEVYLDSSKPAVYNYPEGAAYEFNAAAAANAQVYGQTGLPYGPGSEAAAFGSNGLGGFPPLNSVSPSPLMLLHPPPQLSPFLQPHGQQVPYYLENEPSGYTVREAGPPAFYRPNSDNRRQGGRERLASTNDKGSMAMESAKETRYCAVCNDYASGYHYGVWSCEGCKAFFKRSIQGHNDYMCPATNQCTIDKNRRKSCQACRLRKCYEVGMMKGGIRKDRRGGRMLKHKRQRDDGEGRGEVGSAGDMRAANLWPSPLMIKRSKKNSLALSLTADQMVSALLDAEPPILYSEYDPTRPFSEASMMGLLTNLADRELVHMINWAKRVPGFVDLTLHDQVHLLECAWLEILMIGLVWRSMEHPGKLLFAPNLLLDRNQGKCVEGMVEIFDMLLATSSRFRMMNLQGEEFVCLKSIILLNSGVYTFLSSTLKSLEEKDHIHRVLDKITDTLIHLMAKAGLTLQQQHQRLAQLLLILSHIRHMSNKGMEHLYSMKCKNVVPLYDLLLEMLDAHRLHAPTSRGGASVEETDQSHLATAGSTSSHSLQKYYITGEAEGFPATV
Procedure, shortened: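 Reporter cells (ER-alpha-bla, HEK293 background) are conditioned overnight in stripped-serum medium (2% charcoal-stripped FBS). Compound and 17beta-estradiol exposure runs 18 hr at 37C, 5% CO2.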

[11] = qHTS assay to identify small molecule antagonists of the estrogen receptor alpha (ER-alpha) signaling pathway - cell viability counter screen (AID 743074; calls by dose curve;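 further: HEK293 cells carrying ER-alpha-UAS-bla reporter stimulated with 17beta-estradiol; nearly all actives have a fitted effect of over 45% in size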)
[12] = target: Estrogen receptor (Homo sapiens) (UniProt P03372); test: qHTS assay to identify small molecule agonists of the estrogen receptor alpha (ER-alpha) signaling pathway (AID 743075; calls by dose curve;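 further: HEK293 GripTite cells with ER-alpha and UAS-driven beta-lactamase reporter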)
[13] = target: Estrogen receptor (Homo sapiens) (UniProt P03372); test: qHTS assay to identify small molecule agonists of the estrogen receptor alpha (ER-alpha) signaling pathway using the BG1 cell line (AID 743079); further: nearly all actives have a fitted effect of over 20% in size
[14] = qHTS assay to identify small molecule antagonists of the estrogen receptor alpha (ER-alpha) signaling pathway using the BG1 cell line (AID 743080; calls by dose curve;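 further: BG1 cells stimulated with 17beta-estradiol alongside compound; series mostly up to about 70 µM; nearly all actives have a fitted effect of over 25% in size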)
Procedure, shortened: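 Luciferase inhibition measured with ONE-Glo after 30 min at RT in BG1Luc4E2 cells given test compounds and 17beta-estradiol for 21.5 h at 37 C; CellTiter-Fluor viability read in the same wells beforehand.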

[15] = qHTS assay to identify small molecule antagonists of the estrogen receptor alpha (ER-alpha) signaling pathway using the BG1 cell line - cell viability counter screen (AID 743081);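 further: compound given together with 17beta-estradiol as the ER stimulus; series mostly up to about 70 µM; nearly all actives have a fitted effect of over 45% in size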
Aromatase (Homo sapiens) = Aromatase (Homo sapiens) (UniProt P11511); test: qHTS assay to identify aromatase inhibitors (AID 743083); further: series mostly up to about 70 µM; nearly all actives have a fitted effect of over 55% in size
Aromatase (Homo sapiens), sequence (P11511 whole entry, looked up): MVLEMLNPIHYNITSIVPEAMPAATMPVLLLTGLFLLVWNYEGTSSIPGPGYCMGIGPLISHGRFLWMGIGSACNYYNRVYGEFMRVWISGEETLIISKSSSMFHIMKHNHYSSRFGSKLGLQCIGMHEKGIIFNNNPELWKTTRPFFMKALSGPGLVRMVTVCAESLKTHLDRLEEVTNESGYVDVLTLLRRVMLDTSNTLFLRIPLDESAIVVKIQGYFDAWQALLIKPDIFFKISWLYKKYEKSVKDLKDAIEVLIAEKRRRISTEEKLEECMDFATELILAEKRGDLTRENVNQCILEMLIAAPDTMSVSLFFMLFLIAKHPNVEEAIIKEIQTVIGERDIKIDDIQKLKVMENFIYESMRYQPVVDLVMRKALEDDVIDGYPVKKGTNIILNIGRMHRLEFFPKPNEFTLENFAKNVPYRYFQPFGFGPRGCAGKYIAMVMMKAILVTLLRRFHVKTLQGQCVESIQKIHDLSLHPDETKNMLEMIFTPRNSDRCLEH

[16] = target: Androgen receptor (Homo sapiens) (UniProt P10275); test: qHTS assay to identify small molecule antagonists of the androgen receptor (AR) signaling pathway (AID 743035; active means well fitted inhibition curve with a large enough effect in the signal ratio in the repeat runs, not every such curve was filed as active; the % refers to the signal ratio)
Androgen receptor (Homo sapiens), sequence (P10275 whole entry, looked up): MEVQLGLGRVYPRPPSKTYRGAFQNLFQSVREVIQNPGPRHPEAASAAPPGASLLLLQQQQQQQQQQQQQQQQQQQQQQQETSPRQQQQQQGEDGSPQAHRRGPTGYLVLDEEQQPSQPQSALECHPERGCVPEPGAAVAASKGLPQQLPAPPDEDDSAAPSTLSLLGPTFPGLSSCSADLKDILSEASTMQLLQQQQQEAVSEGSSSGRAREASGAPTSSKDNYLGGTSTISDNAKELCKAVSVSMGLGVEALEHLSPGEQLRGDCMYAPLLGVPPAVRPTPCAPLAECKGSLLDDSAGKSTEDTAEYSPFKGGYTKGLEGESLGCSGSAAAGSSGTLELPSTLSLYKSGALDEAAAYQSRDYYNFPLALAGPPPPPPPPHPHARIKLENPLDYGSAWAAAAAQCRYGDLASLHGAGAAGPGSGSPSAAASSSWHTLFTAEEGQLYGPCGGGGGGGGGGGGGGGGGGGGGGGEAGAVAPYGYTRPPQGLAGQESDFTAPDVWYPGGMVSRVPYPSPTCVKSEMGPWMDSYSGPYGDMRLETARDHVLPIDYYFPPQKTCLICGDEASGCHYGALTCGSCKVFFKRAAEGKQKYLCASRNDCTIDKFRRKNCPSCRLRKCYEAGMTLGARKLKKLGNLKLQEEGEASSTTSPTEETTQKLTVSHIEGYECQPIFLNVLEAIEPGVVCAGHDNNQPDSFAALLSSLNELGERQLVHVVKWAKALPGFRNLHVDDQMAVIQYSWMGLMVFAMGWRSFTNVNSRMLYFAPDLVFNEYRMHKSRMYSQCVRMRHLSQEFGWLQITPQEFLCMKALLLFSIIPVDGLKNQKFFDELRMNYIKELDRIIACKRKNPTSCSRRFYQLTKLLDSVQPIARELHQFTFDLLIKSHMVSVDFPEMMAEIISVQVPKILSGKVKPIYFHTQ
Procedure, shortened: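 Using qHTS, AR-UAS-bla GripTite HEK293 cells received compound, then R1881, and were cultured 16 h at 37C/5% CO2 before a 2 h room-temperature LiveBLAzer B/G FRET substrate step and fluorescence measurement.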

[17] = target: Androgen receptor (Homo sapiens) (UniProt P10275); test: qHTS assay to identify small molecule agonists of the androgen receptor (AR) signaling pathway using the MDA cell line (AID 743040; further: nearly all actives have a fitted effect of over 20% in size)
Procedure, shortened: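 Human breast carcinoma MDA-kb2 reporter cells (MMTV-luc, AR/GR elements) were treated for 16 h at 37C in 0% CO2 following a 5 h settling period. Signal was quantified by ONE-Glo luminescence.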

[18] = target: Androgen receptor (Homo sapiens) (UniProt P10275); test: qHTS assay to identify small molecule antagonists of the androgen receptor (AR) signaling pathway using the MDA cell line (AID 743042; further: nearly all actives have a fitted effect of over 55% in size)
Procedure, shortened: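 MDA-kb2 breast carcinoma cells carrying MMTV-luciferase (AR/GR responsive) were co-treated with compounds and the agonist R1881 for 16 h at 37C. Inhibition read as ONE-Glo luminescence; CellTiter-Fluor fluorescence measured in parallel for cytotoxicity.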

[19] = target: Androgen receptor (Homo sapiens) (UniProt P10275); test: qHTS assay to identify small molecule agonists of the androgen receptor (AR) signaling pathway (AID 743036; active means well fitted activation curve with a large enough effect in the signal ratio in the repeat runs, with a control signal flat, not every such curve was filed as active; the % refers to the signal ratio)
Procedure, shortened: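 In this Tox21 qHTS, 2,000 HEK293 AR-bla cells per well were incubated with compounds for 16 h at 37C and 5% CO2. Fluorescence intensity was recorded 2 h after adding LiveBLAzer B/G FRET substrate at room temperature.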

Measured: Potency

CC1(C)Cc2cccc(N)c2O1
not listed: [16] | [17] | [18] | [19]
inactive: all other assays above

CCCCCCCCCCCCCCC(=O)NC(CO)CCCCCCCCCCCCCC (stereo not given)
not listed: [16] | [17] | [18] | [19]
inactive: all other assays above

Cc1c(Cl)cccc1Cl
not listed: [16] | [17] | [18] | [19]
inactive: all other assays above

OC1OCCOC1O (stereo not given)
not listed: [16] | [17] | [18] | [19]
inactive: all other assays above

COC(=O)c1cccc(Cl)c1
not listed: [16] | [17] | [18] | [19]
inactive: all other assays above

CC1c2ccccc2CN1NC(=O)c1ccc(Cl)c(S(N)(=O)=O)c1 (stereo not given)
not listed: [16] | [17] | [18] | [19]
inactive: all other assays above

CSc1cnccn1
not listed: [16] | [17] | [18] | [19]
inactive: all other assays above

Cc1c(C(=O)c2c[nH]n(C)c2=O)ccc(S(C)(=O)=O)c1C1=NOCC1
not listed: [10] | [19]
inactive: all other assays above

CCC[C@@H]1C[C@@H](C(=O)N[C@@H]([C@H]2O[C@H](SC)[C@H](O)[C@@H](O)[C@H]2O)[C@@H](C)O)N(C)C1
not listed: [16] | [17] | [18] | [19]
inactive: all other assays above

C[Si]1(C)O[Si](C)(C)O[Si](C)(C)O[Si](C)(C)O[Si](C)(C)O1
not listed: [16] | [17] | [18] | [19]
inactive: all other assays above

C/C(CC(C)C)=N\O
not listed: [16] | [17] | [18] | [19]
inactive: all other assays above

COC(=O)c1cc(Cl)cc(Cl)c1
not listed: [10] | [19]
inactive: all other assays above

CCC(C)OC(C)CC (stereo not given)
inactive: all assays above

CCCCCCCCCOC(=O)c1ccccc1C(=O)OCCCCCCCCC
not listed: [16]
inactive: all other assays above

COc1ccc(CCO)cc1
not listed: [10] | [12] | [13] | [14] | [16]
inactive: all other assays above

CC(=O)O[C@@H]1CC2CCC1(C)C2(C)C (stereo not given in full)
not listed: [8] | [9] | [10] | [12] | [13] | [14]
inactive: all other assays above

Fc1ccccc1
not listed: [16] | [17] | [18] | [19]
inactive: all other assays above
